# Reference: PubChem BioAssay
# Inconclusive results are not listed. For part of these data: Measured potencies and affinities stand elsewhere. Activity calls are given as the source filed them.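 How the source made its calls, unless noted: active means thallium flux through the channel raised or lowered by more than 3 SD from vehicle-only wells, actives on both sides; inactive means the rest.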
# How the values were obtained:
# [1] = blockers of polyQ-driven CASP3 activation – cell-based (AID 1583); conditions: polyglutamine-induced caspase-3 activation, cell assay; stronger effect = higher value;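 tested at 10 µM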
# [2] = yeast 75Q aggregation reduction – 75Q-TubU reporter (AID 1593); conditions: Yeast 75Q polyglutamine aggregation reporter
# [3] = restoration of touch response, mutant HTT neurons – whole organism, C. elegans mechanosensory neurons, N-terminal huntingtin (AID 1599); conditions: C. elegans polyQ-huntingtin mechanosensory neurons, stronger effect = higher value
# [4] = blockers of cytochrome c efflux from mitochondria – biochemical, purified mitochondria (AID 1603); conditions: stronger effect = lower value;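 further: mouse liver mitochondria challenged with calcium chloride; signal normalized to the plate average as 100%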
# [5] = polyglutamine aggregate formation blockers (AID 1604); conditions: polyglutamine-induced protein aggregation inhibition assay; stronger effect = higher value; tested at 2.5 µM
# [6] = glutamate transport activators, MN-1 cells, MN-1 cell line (AID 1612); conditions: MN-1 motor neuron cells, stronger effect = higher value;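 further: tested at 1 µM final; 0% = mean of DMSO vehicle wells on each plate; positive means more glutamate uptake than control and negative means less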
# [7] = 75Q-TubH aggregate inhibition, S. cerevisiae, yeast (AID 1616); conditions: S. cerevisiae 75Q-TubH polyglutamine aggregation suppression; stronger effect = higher value
# [8] = modulation of C. elegans fzo-1 (AID 1259413; call rule not given here;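 further: fzo-1 mutant C. elegans worms in liquid wells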); conditions: C. elegans fzo-1 modulator screen, mean read-out; stronger effect = higher value
# [9] = test system: F380Y/beta1; assay: BK channel mutant inhibitors and activators – cell-based, U2OS BacMam, thallium flux, beta subunits, selectivity assay, profiling panel (AID 1259406); conditions: U2OS BacMam BK variants, at 30 µM;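 further: initial slope of Thallos dye fluorescence rise after thallium is added; log ratio against the mean of 0.3% DMSO vehicle wells on the same plate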
# [10] = test system: F380Y/beta4; assay: as above; conditions: U2OS BacMam BK variants, at 30 µM
# [11] = test system: R275C/beta4; assay: as above; conditions: U2OS BacMam BK variants, at 30 µM
# [12] = test system: R275C/Slo1WT/beta2; assay: as above; conditions: U2OS BacMam BK variants, at 30 µM
# [13] = test system: Aerobactin synthetase IucA (Klebsiella pneumoniae); assay: inhibition of K. pneumoniae IucA enzyme – biochemical, Tocris library, absorbance (AID 1345561; call rule not given here;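 further: 100% = enzyme without compound and 0% = no enzyme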); conditions: purified IucA enzyme assay, absorbance (OD) read-out; stronger effect = lower value;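 tested at 8 µM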
# [14] = growth inhibition of DIPG cells – cell-based, MIPE4.0 library, CellTiter-Glo luminescence, qHTS (AID 1347066; cut-off not given, nearly all actives have AC50 up to about 30 µM;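 further: cells exposed to compound for 48 hours before readout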); conditions: SU-DIPG-VI viability, CellTiter-Glo ATP luminescence
# [15] = viability loss in pontine glioma line – cell-based, JHH-DIPG-1, MIPE4.0, CellTiter-Glo, qHTS, dose response (AID 1347062; cut-off not given, nearly all actives have AC50 up to about 27 µM;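 on AC50: cells exposed to compound for two days before readout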); conditions: JHH-DIPG-1 viability, CellTiter-Glo ATP luminescence
# [16] = compounds altering circadian rhythm period length – cell-based, LOPAC library, luminescence reporter (AID 2774; call rule not given here;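 further: values are relative to mean of DMSO wells on each plate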); conditions: circadian reporter cells, at 7 µM, actives lie on both sides
# [17] = test system: Hepatitis C virus NS3 helicase; assay: blockers of NS3h binding to ssDNA – biochemical, fluorescence polarization, LOPAC1280 library, primary screen (AID 687035; in the data active means inhibition above about 37%); conditions: Purified HCV NS3 helicase, Cy5-dT15 ssDNA binding fluorescence polarization; stronger effect = higher value; concentration not given here
# [18] = compounds altering Cy5-DNA-NS3h complex signal – biochemical, LOPAC1280, artefact control for HCV NS3 helicase inhibitor project (AID 687037; call rule not given here); conditions: Cy5-DNA-NS3h complex fluorescence interference counterscreen
# [19] = blockers of cellular phospholipid synthesis – cell-based, LOPAC library, screen 4, primary screen (AID 1347384; call rule not given here); conditions: animal cells, phospholipid biosynthesis inhibition screen; at 10 µM
# [20] = compounds altering HSF1 focus formation in cells – imaging, Selleck Cancer Library (AID 1347162; in the data active means plate-normalised HSF1 focus index below about 0.46); conditions: human cells, HSF1 nuclear foci imaging, at 10 µM; SSMD: measured here: HSF1 foci SSMD mean; cell count: measured here: cell number; plate-normalised HSF1 focus index: stronger effect = lower value
smiles,measurement,setting,value
CC(=O)N=c1sc(S(N)(=O)=O)nn1C,inhibition,[1],0.15%
same,score,[2],0.84
same,rescue above control,[3],-0.14
same,cytochrome c release ratio,[4],0.55
same,inhibition of aggregation,[5],49.4%
same,glutamate uptake change,[6],-1.05%
same,aggregation suppression score,[7],1.33
same,mean signal,[8],273 (inactive)
same,log fold change Tl+ flux,[9],-0.0785 (inactive)
same,log fold change Tl+ flux,[10],0.0268 (inactive)
same,log fold change Tl+ flux,[11],-0.0118 (inactive)
same,log fold change Tl+ flux,[12],-0.0121 (inactive)
C#C[C@]1(O)CC[C@H]2[C@@H]3CCC4=CC(=O)CC[C@@H]4[C@H]3CC[C@@]21C,log fold change Tl+ flux,[9],0.0886 (inactive)
same,log fold change Tl+ flux,[10],0.0669 (inactive)
same,log fold change Tl+ flux,[11],-0.0715 (inactive)
same,log fold change Tl+ flux,[12],-0.0385 (inactive)
CC(C)[N+]1(C)C2CCC1CC(OC(=O)C(CO)c1ccccc1)C2 (configuration not stated),mean signal,[8],254 (inactive)
same,remaining activity,[13],98.6% (inactive)
same,outcome,[14],inactive
same,log fold change Tl+ flux,[9],0.0263 (inactive)
same,log fold change Tl+ flux,[10],0.0435 (inactive)
same,log fold change Tl+ flux,[11],0.0153 (inactive)
same,log fold change Tl+ flux,[12],-0.0119 (inactive)
C[C@H](CCC(=O)O)[C@H]1CC[C@H]2[C@@H]3[C@@H](O)C[C@@H]4C[C@H](O)CC[C@]4(C)[C@H]3CC[C@]12C,AC50,[15],20.9 µM (active)
same,outcome,[14],inactive
same,log fold change Tl+ flux,[9],0.0488 (inactive)
same,log fold change Tl+ flux,[10],0.0547 (inactive)
same,log fold change Tl+ flux,[11],-0.0188 (inactive)
same,log fold change Tl+ flux,[12],-0.0131 (inactive)
CN1CCN(CC/C=C2/c3ccccc3Sc3ccc(S(=O)(=O)N(C)C)cc32)CC1,period change,[16],0.09 h (inactive)
same,mean signal,[8],215 (inactive)
CN=C(N)NCCC[C@H](N)C(=O)O,period change,[16],-0.035 h (inactive)
same,inhibition,[17],0% (inactive)
same,fluorescence ratio (interference),[18],1 (inactive)
same,mean signal,[8],269 (inactive)
same,outcome,[19],inactive
CC(=O)OCC(=O)[C@@]1(O)CC[C@H]2[C@@H]3C[C@H](C)C4=CC(=O)C=C[C@]4(C)[C@H]3[C@@H](O)C[C@@]21C,mean signal,[8],251 (inactive)
same,log fold change Tl+ flux,[9],0.0602 (inactive)
same,log fold change Tl+ flux,[10],0.0393 (inactive)
same,log fold change Tl+ flux,[11],0.0801 (inactive)
same,log fold change Tl+ flux,[12],0.0333 (inactive)
Cc1ccc(N(CC2=NCCN2)c2cccc(O)c2)cc1,inhibition,[1],0.92%
same,score,[2],1.23
same,rescue above control,[3],-6.1
same,cytochrome c release ratio,[4],0.77
same,inhibition of aggregation,[5],56.3%
same,glutamate uptake change,[6],-12.3%
same,aggregation suppression score,[7],1.42
same,period change,[16],-0.015 h (inactive)
same,inhibition,[17],-6% (inactive)
same,fluorescence ratio (interference),[18],0.9 (inactive)
same,mean signal,[8],229 (inactive)
same,outcome,[15],inactive
same,outcome,[14],inactive
same,outcome,[19],inactive
OC[C@H]1O[C@@H](Oc2cc(O)cc(/C=C/c3ccc(O)cc3)c2)[C@H](O)[C@@H](O)[C@@H]1O,mean signal,[8],254 (inactive)
same,outcome,[15],inactive
same,outcome,[14],inactive
same,log fold change Tl+ flux,[9],-0.0141 (inactive)
same,log fold change Tl+ flux,[10],-0.0711 (inactive)
same,log fold change Tl+ flux,[11],0.00405 (inactive)
same,log fold change Tl+ flux,[12],0.104 (active)
Nc1ccn([C@@H]2O[C@H](CO)[C@@H](O)C2O)c(=O)n1 (some centres not stated),mean signal,[8],259 (inactive)
same,outcome,[15],inactive
same,SSMD,[20],-7.27
same,cell count,[20],7440
same,plate-normalised HSF1 focus index,[20],0.739 (inactive)
same,outcome,[19],inactive
CC(=O)OCC(=O)[C@@]1(O)CC[C@H]2[C@@H]3CCC4=CC(=O)CC[C@]4(C)[C@H]3[C@@H](O)C[C@@]21C,log fold change Tl+ flux,[9],-0.0206 (inactive)
same,log fold change Tl+ flux,[10],0.0297 (inactive)
same,log fold change Tl+ flux,[11],-0.0187 (inactive)
same,log fold change Tl+ flux,[12],-0.0133 (inactive)
CCC(=O)OCC(=O)[C@@]1(OC(=O)CC)[C@@H](C)C[C@H]2[C@@H]3CCC4=CC(=O)C=C[C@]4(C)[C@@]3(Cl)[C@@H](O)C[C@@]21C,log fold change Tl+ flux,[9],-0.203 (active)
same,log fold change Tl+ flux,[10],-0.237 (active)
same,log fold change Tl+ flux,[11],0.0199 (inactive)
same,log fold change Tl+ flux,[12],-0.0376 (inactive)
C=CC1=C(C(=O)O)N2C(=O)[C@@H](NC(=O)/C(=N\O)c3csc(N)n3)[C@H]2SC1 (stereo in doubt),mean signal,[8],293 (inactive)
same,outcome,[15],inactive
same,outcome,[14],inactive
C[C@]12CC[C@@H]3c4ccc(O)cc4CC[C@H]3[C@@H]1CC[C@@H]2O,period change,[16],0.19 h (inactive)
same,inhibition,[17],-3% (inactive)
same,fluorescence ratio (interference),[18],1 (inactive)
same,outcome,[14],inactive
same,SSMD,[20],2.53
same,cell count,[20],7010
same,plate-normalised HSF1 focus index,[20],1.15 (inactive)
same,outcome,[19],inactive
CCCc1nc(C(C)(C)O)c(C(=O)OCc2oc(=O)oc2C)n1Cc1ccc(-c2ccccc2-c2nn[nH]n2)cc1,mean signal,[8],232 (inactive)
CCN1CCN(C(=O)N[C@@H](C(=O)N[C@@H]2C(=O)N3[C@@H]2SC(C)(C)[C@@H]3C(=O)O)c2ccccc2)C(=O)C1=O,mean signal,[8],257 (inactive)
same,log fold change Tl+ flux,[9],0.00225 (inactive)
same,log fold change Tl+ flux,[10],-0.0114 (inactive)
same,log fold change Tl+ flux,[11],0.0304 (inactive)
same,log fold change Tl+ flux,[12],0.0399 (inactive)
CCCCC(=O)O[C@H]1CC[C@H]2[C@@H]3CCc4cc(O)ccc4[C@H]3CC[C@]12C,log fold change Tl+ flux,[9],-0.0484 (inactive)
same,log fold change Tl+ flux,[10],0.00293 (inactive)
same,log fold change Tl+ flux,[11],-0.0402 (inactive)
same,log fold change Tl+ flux,[12],0.00597 (inactive)
CON=C(C(=O)NC1C(=O)N2C(C(=O)O)=C(COC(C)=O)CSC12)c1csc(N)n1 (configuration not stated),log fold change Tl+ flux,[9],-0.0319 (inactive)
same,log fold change Tl+ flux,[10],0.0152 (inactive)
same,log fold change Tl+ flux,[11],-0.0222 (inactive)
same,log fold change Tl+ flux,[12],-0.0319 (inactive)
O=c1cc(-c2ccccc2)oc2cc(O)c(O)c(O)c12,remaining activity,[13],119% (inactive)
